The source of these data is ChEMBL document CHEMBL3433997, “St. Jude Leishmania screening dataset” (2016).

Solute carrier family 2, facilitated glucose transporter member 1 (Homo sapiens), sequence (P11166 whole entry): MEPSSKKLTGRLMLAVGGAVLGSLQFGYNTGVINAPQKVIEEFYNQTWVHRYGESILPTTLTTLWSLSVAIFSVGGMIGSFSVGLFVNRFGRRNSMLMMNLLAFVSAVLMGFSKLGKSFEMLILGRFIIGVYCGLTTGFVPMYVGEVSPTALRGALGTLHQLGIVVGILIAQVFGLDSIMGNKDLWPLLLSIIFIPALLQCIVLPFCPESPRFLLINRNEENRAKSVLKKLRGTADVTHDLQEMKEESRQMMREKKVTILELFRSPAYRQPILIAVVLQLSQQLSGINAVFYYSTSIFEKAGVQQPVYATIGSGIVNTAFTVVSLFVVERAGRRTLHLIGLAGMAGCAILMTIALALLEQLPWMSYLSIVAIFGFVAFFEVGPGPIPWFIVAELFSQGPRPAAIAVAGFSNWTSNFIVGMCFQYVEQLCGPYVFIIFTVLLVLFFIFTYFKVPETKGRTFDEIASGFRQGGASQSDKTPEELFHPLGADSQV

One experiment has as its target Solute carrier family 2, facilitated glucose transporter member 1 (Homo sapiens) (UniProt P11166). Briefly: ST_JUDE_LEISH: Cytotoxicity at 2uM final concentration against transgenic Leishmania Mexicana promastigotes LmGLUT1 that are glucose transport deficient and complemented with the human glucose transporter GLUT1. Activity is measured by DNA content using SYBR green in vitro. The format is functional.
For the compound `O=C(/C=C/c1ccc(Cl)cc1)NCCCCCN1CCCN(C(=O)Nc2cccc(Cl)c2)CC1`, the inhibition was -2.75%.
On the same count and under the same terms, as for `Cn1c(-c2ccccc2)cc2c3c(=O)cc(C(F)(F)F)[nH]c3ccc21`, the figure is 13.8%; as for `CCCCCCN1CCCN(Cc2cccc(C(=O)Nc3ccc(C(C)(C)C)cc3)c2)CC1`, 1.39%.
In the case of `COc1ccc(Nc2nccc(-c3ccc4ccnc(NCCCCN)c4c3)n2)cc1`, the inhibition was -0.78%.
Still for that read-out and setting: as for `Cc1cc(N(C)C)nc(Nc2ccc(NC(=O)CCc3ccccc3)cc2)n1`, the figure is 3.05%; as for `COc1ccc(CCNc2nc(NCc3ccccc3)c3cc(OC)c(OC)cc3n2)cc1OC`, 5.66%; as for `N#Cc1ccc(C(=O)Nc2ccc(-c3cccc(CN4CCCC4)c3)cc2)cc1`, 4.22%.
The same measure, in the same setting: as for `CC(C)CNCc1ccc(-c2cccc(-c3nc4ccccc4[nH]3)c2)cc1`, the figure is 1.31%.
Still for that read-out and setting: as for `COc1ccc(CNCc2ccccc2)cc1-c1ccc(OC)c(S(=O)(=O)NCCN2CCCC2)c1`, the figure is -0.27%.
For `O=C(Nc1ccc(SC(F)(F)F)cc1)Nc1ccnc2ccccc12`, the inhibition was -1.32%.
On the same count and under the same terms, as for `CS(=O)(=O)CCNCc1cccc(-c2ccc3c(Nc4ccc(Oc5cccnc5)cc4)ccnc3c2)c1`, the figure is -1.35%.
Regarding `Cc1cc(F)ccc1Nc1nc(N(C)c2ccccc2)c2cccc(OCCO)c2n1`, the inhibition is 13.7%.
Take `Cc1ccc(CNC(=O)[C@H](Cc2ccccc2)Nc2cc(C)nc(NCCc3ccc(F)cc3)n2)cc1`: the inhibition is 5.47%.
Take `Nc1nc(N)c2c3c(cnc2n1)CCCC3`: the inhibition amounted to 9.74%.
As to `CC12CC3CC(C)(C1)CC(Nc1nc(N4CCOCC4)nc4ccccc14)(C3)C2`, the inhibition is 2.67%.
In the case of `COc1ccc(CN(C)Cc2ccc(NC(=O)c3cccc4c(=O)c5cccc(C)c5[nH]c34)cc2)cc1OC`, the inhibition amounted to 4.59%.
As to `COc1ccccc1C1CCN(CCCCNC(=O)c2ccc(/C=C/c3cc(Cl)cc(Cl)c3)cc2)CC1`, the inhibition was 2.68%.
Same read-out and setting: as for `COc1ccc2nccc([C@@H](O)CN3CCC(NC(=O)/C=C/c4ccc5ccccc5n4)CC3)c2c1`, the figure is 15.2%; as for `CSc1cccc(Nc2nc3ccc(S(=O)(=O)NCC(C)C)cc3n2C(C)C(C)C)c1` (stereo not drawn), 2.75%; as for `CCCN(CCC)CCCNc1ccc(C(=O)Nc2ccc(C(C)C)cc2)cc1[N+](=O)[O-]`, 32.7%.
The same measure, in the same setting: to `COc1ccccc1-c1nc2nc(N)nc(N)c2nc1-c1ccccc1OC` belongs 0.82%; to `CC(C)(C)OC(=O)N1CCC(C2CCN(C(=O)OC(C)(C)C)CC2)CC1`, -2.91%.
The same measure, in the same setting: as for `Cc1cc(NC(=O)Nc2ccc3nc(C)oc3c2)c2cc(Cl)ccc2n1`, the figure is 3.48%.
In the case of `COc1ccc(NC(=O)Nc2cccc(-c3cccc(-c4nc5ccccc5[nH]4)c3)c2)cc1`, the inhibition was -1.96%.
For `COc1ccc2nccc([C@@H](O)CN3CCC(NC(=O)c4ccc5cc[nH]c5c4)CC3)c2c1`, the inhibition is 4.43%.
Still for that read-out and setting: as for `CCn1cc(CN2CCCC(C(=O)Nc3ccc(-c4nc5ccccc5[nH]4)cc3)C2)c(C)n1` (stereo not drawn), the figure is 3.61%; as for `COc1cc(Cc2cnc(N)nc2N)cc(OCCCCCCC(=O)O)c1OC`, 0.12%.
Regarding `CN(/N=C/C=C/c1ccc(Cl)cc1)c1nc(NCCc2ccc(O)cc2)nc(N2CCNCC2)n1`, the inhibition is -0.76%.
Take `Cc1ccccc1C(O)CNc1ccnc(Nc2cccc(C#N)c2)n1` (stereo not drawn): the inhibition came to 3.5%.
For the compound `Cc1nc(-c2cccc3c(NC(=O)Nc4ccc5nccc(N6CCN(C)CC6)c5c4)cccc23)no1`, the inhibition amounted to 4.28%.
As to `O=C(Nc1cccc(-c2csc(-c3ccccc3)n2)c1)c1cccs1`, the inhibition is 2.64%.
On to `CN(C1CCC(NC(=O)/C=C/c2ccccc2)CC1)C1CC2(CCN(C(=O)OC(C)(C)C)CC2)c2ccccc21` (stereo not drawn), for which the inhibition turned out to be 9.97%.
Take `O=C(c1cccc(Cl)c1)N1CCN(c2ccc([N+](=O)[O-])c(NC3CC3)c2)CC1`: the inhibition was 0.4%.
Turning to `N=C(N)NN=Cc1ccc2ccc3ccccc3c2c1`, the inhibition turned out to be 5.52%.
Same read-out and setting: as for `CCC(CC)CN1C(=O)C(c2ccccc2)(c2ccccc2)N=C1N`, the figure is 6.55%; as for `CC(CNCc1cn(Cc2cc(Br)cc(Br)c2)c2ccccc12)CNc1cc(=O)c2ccccc2[nH]1` (stereo not drawn), 0.59%; as for `c1ccc(N2CCN(c3cc(-c4cccnc4)nc(-c4ccncc4)n3)CC2)nc1`, 2.7%.
The same measure, in the same setting: to `CCc1c(CCNCCCCCCNCCc2ccc(OC)c(OC)c2C)ccc(OC)c1OC` belongs 10.2%.
Same read-out and setting: to `O=C(NC1CCN(Cc2ccccc2)CC1)c1cccc(-c2nc3ccc(Cl)cc3[nH]2)c1` belongs 1.15%.

Another experiment has as its target Hexose transporter 1 (Plasmodium falciparum) (UniProt O97467). The experiment in a line: ST_JUDE_LEISH: Cytotoxicity at 2uM final concentration against transgenic Leishmania Mexicana promastigotes LmPfHT that are glucose transport deficient and complemented with the Plasmodium falciparum hexose transporter. Activity is measured by DNA content using SYBR green in vitro. The format is functional.
Turning to `O=C(/C=C/c1ccc(Cl)cc1)NCCCCCN1CCCN(C(=O)Nc2cccc(Cl)c2)CC1`, the inhibition is -1.85%.
For the compound `Cn1c(-c2ccccc2)cc2c3c(=O)cc(C(F)(F)F)[nH]c3ccc21`, the inhibition stood at 13.1%.
Turning to `CCCCCCN1CCCN(Cc2cccc(C(=O)Nc3ccc(C(C)(C)C)cc3)c2)CC1`, the inhibition was 0.8%.
As to `COc1ccc(Nc2nccc(-c3ccc4ccnc(NCCCCN)c4c3)n2)cc1`, the inhibition is -1.84%.
As for `Cc1cc(N(C)C)nc(Nc2ccc(NC(=O)CCc3ccccc3)cc2)n1`, the inhibition came to 6.42%.
In the case of `COc1ccc(CCNc2nc(NCc3ccccc3)c3cc(OC)c(OC)cc3n2)cc1OC`, the inhibition worked out at 8.24%.
On to `N#Cc1ccc(C(=O)Nc2ccc(-c3cccc(CN4CCCC4)c3)cc2)cc1`, for which the inhibition worked out at 1.49%.
`CC(C)CNCc1ccc(-c2cccc(-c3nc4ccccc4[nH]3)c2)cc1`: the inhibition was found to be 9.2%.
With `COc1ccc(CNCc2ccccc2)cc1-c1ccc(OC)c(S(=O)(=O)NCCN2CCCC2)c1`, the inhibition was -0.09%.
Still for that read-out and setting: as for `O=C(Nc1ccc(SC(F)(F)F)cc1)Nc1ccnc2ccccc12`, the figure is -0.22%; as for `CS(=O)(=O)CCNCc1cccc(-c2ccc3c(Nc4ccc(Oc5cccnc5)cc4)ccnc3c2)c1`, -1.49%.
In the case of `Cc1cc(F)ccc1Nc1nc(N(C)c2ccccc2)c2cccc(OCCO)c2n1`, the inhibition is 11.2%.
`Cc1ccc(CNC(=O)[C@H](Cc2ccccc2)Nc2cc(C)nc(NCCc3ccc(F)cc3)n2)cc1`: the inhibition was found to be 4.28%.
The same measure, in the same setting: as for `Nc1nc(N)c2c3c(cnc2n1)CCCC3`, the figure is 9.11%.
On the same count and under the same terms, to `CC12CC3CC(C)(C1)CC(Nc1nc(N4CCOCC4)nc4ccccc14)(C3)C2` belongs 2.82%.
Same read-out and setting: to `COc1ccc(CN(C)Cc2ccc(NC(=O)c3cccc4c(=O)c5cccc(C)c5[nH]c34)cc2)cc1OC` belongs 11.6%; to `COc1ccccc1C1CCN(CCCCNC(=O)c2ccc(/C=C/c3cc(Cl)cc(Cl)c3)cc2)CC1`, 2.81%; to `COc1ccc2nccc([C@@H](O)CN3CCC(NC(=O)/C=C/c4ccc5ccccc5n4)CC3)c2c1`, 13.2%.
In the case of `CSc1cccc(Nc2nc3ccc(S(=O)(=O)NCC(C)C)cc3n2C(C)C(C)C)c1` (stereo not drawn), the inhibition was 4.12%.
Same read-out and setting: as for `CCCN(CCC)CCCNc1ccc(C(=O)Nc2ccc(C(C)C)cc2)cc1[N+](=O)[O-]`, the figure is 22.2%; as for `COc1ccccc1-c1nc2nc(N)nc(N)c2nc1-c1ccccc1OC`, 1.25%.
Consider `CC(C)(C)OC(=O)N1CCC(C2CCN(C(=O)OC(C)(C)C)CC2)CC1`, for which the inhibition is -1.6%.
Same read-out and setting: to `Cc1cc(NC(=O)Nc2ccc3nc(C)oc3c2)c2cc(Cl)ccc2n1` belongs 2.12%; to `COc1ccc(NC(=O)Nc2cccc(-c3cccc(-c4nc5ccccc5[nH]4)c3)c2)cc1`, -0.16%.
Same read-out and setting: as for `COc1ccc2nccc([C@@H](O)CN3CCC(NC(=O)c4ccc5cc[nH]c5c4)CC3)c2c1`, the figure is 4.82%; as for `CCn1cc(CN2CCCC(C(=O)Nc3ccc(-c4nc5ccccc5[nH]4)cc3)C2)c(C)n1` (stereo not drawn), 4.26%; as for `COc1cc(Cc2cnc(N)nc2N)cc(OCCCCCCC(=O)O)c1OC`, -0.55%.
The same measure, in the same setting: to `CN(/N=C/C=C/c1ccc(Cl)cc1)c1nc(NCCc2ccc(O)cc2)nc(N2CCNCC2)n1` belongs 0.71%; to `Cc1ccccc1C(O)CNc1ccnc(Nc2cccc(C#N)c2)n1` (stereo not drawn), 4.38%.
On to `Cc1nc(-c2cccc3c(NC(=O)Nc4ccc5nccc(N6CCN(C)CC6)c5c4)cccc23)no1`, for which the inhibition was 4.25%.
Turning to `O=C(Nc1cccc(-c2csc(-c3ccccc3)n2)c1)c1cccs1`, the inhibition is 2.57%.
The same measure, in the same setting: as for `CN(C1CCC(NC(=O)/C=C/c2ccccc2)CC1)C1CC2(CCN(C(=O)OC(C)(C)C)CC2)c2ccccc21` (stereo not drawn), the figure is 5.58%; as for `O=C(c1cccc(Cl)c1)N1CCN(c2ccc([N+](=O)[O-])c(NC3CC3)c2)CC1`, 2.47%; as for `N=C(N)NN=Cc1ccc2ccc3ccccc3c2c1`, 7.75%.
Same read-out and setting: to `CCC(CC)CN1C(=O)C(c2ccccc2)(c2ccccc2)N=C1N` belongs 5.61%; to `CC(CNCc1cn(Cc2cc(Br)cc(Br)c2)c2ccccc12)CNc1cc(=O)c2ccccc2[nH]1` (stereo not drawn), 1.26%; to `c1ccc(N2CCN(c3cc(-c4cccnc4)nc(-c4ccncc4)n3)CC2)nc1`, 1.5%.
Consider `CCc1c(CCNCCCCCCNCCc2ccc(OC)c(OC)c2C)ccc(OC)c1OC`, for which the inhibition turned out to be 9.23%.
Still for that read-out and setting: as for `O=C(NC1CCN(Cc2ccccc2)CC1)c1cccc(-c2nc3ccc(Cl)cc3[nH]2)c1`, the figure is 2.61%.
